The target of one assay is PGR (gene 5241) (UniProt P06401). The assay can be described thus: NVS_NR_hPR: NovaScreen (NVS) Nuclear Receptor Binding Assay for human Progestron Receptor (PR) (AID 2283360).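 Note: active means loss of bound radioligand signal versus DMSO baseline.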 Summed up:
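T47D-derived receptor preparation, cell-free, with tritiated or iodinated radioligand displacement measured by scintillation 18 h post-dosing. Single 25 uM duplicate screen, then concentration series; signal loss relative to DMSO.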

For assay [1], the target named is Glucocorticoid receptor (Homo sapiens) (UniProt P04150). Description: NVS_NR_hGR: NovaScreen (NVS) Nuclear Receptor Binding Assay for human Glucocorticoid Receptor (GR) (AID 2283363).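 For AC50: activity is loss of specific radioligand binding signal relative to DMSO.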 Summed up:
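Competitive displacement of a labelled ligand was measured on cell-free receptor preparations after 16 h exposure. Initial testing used 25 uM in duplicate with plate controls; confirmed actives went into concentration series.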

For assay [2], the target named is Peroxisome proliferator-activated receptor gamma (Homo sapiens) (UniProt P37231). The assay can be described thus: NVS_NR_hPPARg: NovaScreen (NVS) Nuclear Receptor Binding Assay for human Peroxisome Proliferator-activated Receptor gamma (PPARg) (AID 2283370). Summed up: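 FP read-out, 2 h post-dose, cell-free extracted receptor protein. Signal loss vs DMSO negative control = binding activity. Single-conc duplicate HTS at 25 uM; concentration-response follow-up for actives.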
Sequence of Peroxisome proliferator-activated receptor gamma (Homo sapiens) (P37231 whole entry, looked up): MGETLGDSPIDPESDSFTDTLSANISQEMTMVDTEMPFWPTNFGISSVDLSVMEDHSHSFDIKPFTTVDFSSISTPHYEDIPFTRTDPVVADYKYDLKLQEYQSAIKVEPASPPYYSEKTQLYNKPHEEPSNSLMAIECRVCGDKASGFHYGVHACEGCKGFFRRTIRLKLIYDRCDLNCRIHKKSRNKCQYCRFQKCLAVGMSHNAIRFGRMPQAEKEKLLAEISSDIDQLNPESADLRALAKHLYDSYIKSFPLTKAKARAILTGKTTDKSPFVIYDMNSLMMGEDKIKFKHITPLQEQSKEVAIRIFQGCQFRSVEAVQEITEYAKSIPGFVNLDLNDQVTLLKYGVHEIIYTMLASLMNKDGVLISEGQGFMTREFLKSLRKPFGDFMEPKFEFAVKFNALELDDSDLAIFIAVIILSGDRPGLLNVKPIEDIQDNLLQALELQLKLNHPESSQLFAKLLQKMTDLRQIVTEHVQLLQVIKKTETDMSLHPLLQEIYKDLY

For assay [3], the target named is Estrogen receptor beta (Homo sapiens) (UniProt Q92731). The assay can be described thus: OT_ER_ERbERb_1440: Odyssey Thera (OT) 24-hour HEK293T Protein-Complementation Assay for Estrogen Receptor-beta/-beta Homodimer (AID 2283380).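 Note: fluorescence gain from ER beta LBD homodimer complementation read by laser scanning cytometry; scored as signal increase over DMSO baseline for both agonists and antagonists.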 Summed up:
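Fluorescence increase, nuclear for agonists or whole-cell for antagonists, relative to DMSO vehicle, quantified by laser scanning cytometer after fixation and Draq5 staining. Readout from 24 h treatment of HEK293T cells carrying complementation-paired ER beta LBD (aa 310-547).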

Assay [4] deals with Estrogen receptor (Homo sapiens) (UniProt P03372). Description: OT_ERa_GFPERaERE_0480: Odyssey Thera (OT) 8-hour HeLa Transcription Induction Assay for Estrogen Receptor (AID 2283381; active = hit-call score of the fitted dose curve at least 0.9, where 1 is the maximum; inactive = score below 0.9). Summed up: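 Fluorescent reporter signal, imaged by microscopy and scored with image-analysis algorithms, was taken 8 h after chemical dosing of HeLa cells; activity was fitted upward relative to DMSO.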
Sequence of Estrogen receptor (Homo sapiens) (P03372 whole entry, looked up): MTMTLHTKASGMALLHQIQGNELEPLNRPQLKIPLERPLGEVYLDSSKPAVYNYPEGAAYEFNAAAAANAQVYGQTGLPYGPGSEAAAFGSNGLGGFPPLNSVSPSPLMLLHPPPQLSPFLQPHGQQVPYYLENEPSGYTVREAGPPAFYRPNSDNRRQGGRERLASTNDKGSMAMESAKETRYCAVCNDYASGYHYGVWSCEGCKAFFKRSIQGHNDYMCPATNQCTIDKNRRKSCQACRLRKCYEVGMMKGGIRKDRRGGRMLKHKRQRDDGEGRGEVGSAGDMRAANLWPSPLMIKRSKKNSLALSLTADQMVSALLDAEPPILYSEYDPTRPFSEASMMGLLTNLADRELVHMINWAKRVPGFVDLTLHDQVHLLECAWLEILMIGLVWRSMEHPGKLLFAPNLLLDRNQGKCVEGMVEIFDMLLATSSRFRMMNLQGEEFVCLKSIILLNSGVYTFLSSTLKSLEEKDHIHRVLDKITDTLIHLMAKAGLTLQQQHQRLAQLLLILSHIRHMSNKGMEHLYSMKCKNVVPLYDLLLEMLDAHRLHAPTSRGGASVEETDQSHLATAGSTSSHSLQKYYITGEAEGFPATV

Assay [5] shares this target. Description: OT_ERa_GFPERaERE_0120: Odyssey Thera (OT) 2-hour HeLa Transcription Induction Assay for Estrogen Receptor (AID 2283382). The gist of the method: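 HeLa, 384-well, 2 h chemical exposure; GFP reporter induction (ERE), fluorescence microscopy; high content image analysis; positive fitting direction vs DMSO.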
For assay [6], the target named is Bile acid receptor (Homo sapiens) (UniProt Q96RI1). Description: OT_FXR_FXRSRC1_0480: Odyssey Thera (OT) 8-hour HEK293T Protein-Complementation Assay for Farnesoid X receptor/SRC-1 Co-activator (AID 2283383). Summed up:
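Human kidney HEK293T cells carried FXR/SRC-1 fragment-complementation constructs. Compounds were added and incubated 8 h. Reporter reassembly upon receptor–co-activator interaction was then quantified by fluorescence, with curves fitted in the positive direction relative to DMSO.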

Assay [7] addresses rat Androgen Receptor (AR), Ar (gene 24208) (UniProt P15207). Description: NVS_NR_rAR: NovaScreen (NVS) Nuclear Receptor Binding Assay for rat Androgen Receptor (AR) (AID 2283366). The gist of the method:
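Cell-free radioligand binding on extracts of prostate from testosterone-pretreated rats, read by filter-based scintillation counting 18 h after dosing. Loss of bound signal fitted positively versus DMSO; primary screen in duplicate at 25 uM, actives followed up in concentration series.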

Assay [8] deals with guinea pig Dopamine Transporter (DAT), gene 100714898. The assay can be described thus: NVS_TR_gDAT: NovaScreen (NVS) Transporter Assay for guinea pig Dopamine Transporter (DAT) (AID 2283369).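 Note: active compounds lower bound radioligand signal relative to DMSO.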 Summed up: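 Cell-free striatal membrane prep (guinea pig), 2 h exposure, filtration + scintillation readout of radioligand binding. Single-point 25 uM duplicate; actives rerun singleton, top conc 50 uM.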

Assay [9] concerns the target human Norepinephrine Transporter (NET), SLC6A2 (gene 6530) (UniProt P23975). The assay can be described thus: NVS_TR_hNET: NovaScreen (NVS) Transporter Assay for human Norepinephrine Transporter (NET) (AID 2283377).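 Note: cell-free membrane protein extracted from CHO cells expressing human NET; displacement of radioligand from human NET seen as loss of scintillation signal.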 Summed up:
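Scintillation counts of filter-retained radioligand served as the readout, taken 1 h post-dosing in a cell-free CHO-derived system. Test chemicals ran first at 25 uM in duplicate; confirmed hits were retested across concentrations.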

The target of assay [10] is human Peroxisome Proliferator-activated Receptor alpha (PPARa), PPARA (gene 5465) (UniProt Q07869). Description: NVS_NR_hPPARa: NovaScreen (NVS) Nuclear Receptor Binding Assay for human Peroxisome Proliferator-activated Receptor alpha (PPARa) (AID 2283359).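 Note: activity means loss of TR-FRET signal versus DMSO baseline.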 The gist of the method:
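Chemicals were first screened in duplicate at 25 uM, and active ones were retested across concentration series. Binding was monitored by TR-FRET one hour after dosing, with decreased signal against DMSO counted as activity.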

The target of assay [11] is human Adenosine Transporter (Adot), SLC29A1 (gene 2030) (UniProt Q99808). The assay can be described thus: NVS_TR_hAdoT: NovaScreen (NVS) Transporter Assay for human Adenosine Transporter (Adot) (AID 2283368). Summed up: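 U937-derived membranes, cell-free radioligand binding, filter scintillation 1 h after dosing. 25 uM duplicate screen; hits (e.g. 30% inhibition) run in concentration-response up to 50 uM; loss of signal versus DMSO.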

Assay [12] concerns the target human Dopamine Transporter (DAT), SLC6A3 (gene 6531) (UniProt Q01959). Description: NVS_TR_hDAT: NovaScreen (NVS) Transporter Assay for human Dopamine Transporter (DAT) (AID 2283374).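 Note: activity means loss of bound radioligand signal relative to DMSO.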 Summed up: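 Test chemicals were first screened in duplicate at 25 uM, with actives retested as concentration series. Displacement of a specific radioligand from cell-free human dopamine transporter was measured after 1 h by filtration and scintillation counting.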

The target in assay [13] is mouse Estrogen Receptor alpha (Era), Esr1 (gene 13982) (UniProt P19785). The assay can be described thus: NVS_NR_mERa: NovaScreen (NVS) Nuclear Receptor Binding Assay for mouse Estrogen Receptor alpha (Era) (AID 2283378).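 Note: hit means loss of bound radioligand signal relative to DMSO.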 Summed up: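 Filter scintillation counts of bound radioligand, measured 18 h post-dose, gave the readout; decreased signal relative to DMSO controls indicated displacement from mouse Era. Primary screen ran in duplicate at 25 uM; active chemicals were retested across concentrations.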
Sequence of mouse Estrogen Receptor alpha (Era), Esr1 (gene 13982) (P19785 whole entry, looked up): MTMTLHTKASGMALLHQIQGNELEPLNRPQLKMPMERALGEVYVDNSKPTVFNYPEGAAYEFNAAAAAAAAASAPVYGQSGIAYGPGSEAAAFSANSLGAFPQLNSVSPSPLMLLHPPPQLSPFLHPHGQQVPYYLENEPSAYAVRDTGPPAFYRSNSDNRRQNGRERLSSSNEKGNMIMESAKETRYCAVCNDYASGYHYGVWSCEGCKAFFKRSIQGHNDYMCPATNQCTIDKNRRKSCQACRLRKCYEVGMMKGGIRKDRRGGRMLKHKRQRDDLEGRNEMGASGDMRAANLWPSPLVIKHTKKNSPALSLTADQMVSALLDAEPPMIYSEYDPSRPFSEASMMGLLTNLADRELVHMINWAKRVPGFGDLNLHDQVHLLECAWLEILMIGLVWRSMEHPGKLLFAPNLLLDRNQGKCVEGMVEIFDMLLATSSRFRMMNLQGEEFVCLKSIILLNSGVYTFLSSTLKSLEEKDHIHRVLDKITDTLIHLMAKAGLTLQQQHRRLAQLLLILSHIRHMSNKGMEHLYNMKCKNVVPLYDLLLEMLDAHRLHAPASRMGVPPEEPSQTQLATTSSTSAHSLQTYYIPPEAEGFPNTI

Assay [14] has as its target Retinoic acid receptor alpha (Homo sapiens) (UniProt P10276). The assay can be described thus: NVS_NR_hRARa_Agonist: NovaScreen (NVS) Nuclear Receptor Binding Assay for human Retinoic Acid Alpha Receptor Agonism (RAR) (AID 2283361). Summed up: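 Readout is time-resolved fluorescence resonance energy transfer after a 2 h exposure of cell-free extracted receptor protein. Initial testing used 25 uM in duplicate, with concentration-response follow-up for active chemicals.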

Assay [15] addresses Nuclear receptor subfamily 1 group I member 2 (Homo sapiens) (UniProt O75469). Description: NVS_NR_hPXR: NovaScreen (NVS) Nuclear Receptor Binding Assay for human Pregnane X Receptor (PXR) (AID 2283365).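 Note: a drop in FRET signal versus DMSO baseline means the compound binds.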 Summed up:
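TR-FRET signal read at 2 h in a cell-free human PXR binding format. DMSO served as negative control and baseline; activity scored as signal loss. Single-concentration duplicate screen (25 uM), then concentration-response follow-up.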

Assay [16] deals with human Serotonin Transporter (SERT), SLC6A4 (gene 6532) (UniProt P31645). The assay can be described thus: NVS_TR_hSERT: NovaScreen (NVS) Transporter Assay for human Serotonin Transporter (SERT) (AID 2283372). The gist of the method:
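Radioligand binding to native SERT in human platelet membranes, read by filter-based scintillation counting 1 h after dosing. Primary screen in duplicate at 25 uM; actives followed up in concentration series; loss of signal versus DMSO baseline.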

In assay [17] the test system is rat Norepinephrine Transporter (NET), gene 83511. Description: NVS_TR_rNET: NovaScreen (NVS) Transporter Assay for rat Norepinephrine Transporter (NET) (AID 2283373). The gist of the method:
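Rat forebrain membranes; radioligand binding measured by filter-based scintillation counting 1 hour after dosing. Loss of specific binding versus DMSO baseline scored; primary screen in duplicate at 25 uM, actives followed up in concentration series.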

Assay [18] concerns the target rat Serotonin Transporter (SERT), Slc6a4 (gene 25553) (UniProt P31652). Description: NVS_TR_rSERT: NovaScreen (NVS) Transporter Assay for rat Serotonin Transporter (SERT) (AID 2283375). The gist of the method:
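Radioligand displacement, filter scintillation readout; rat forebrain membrane prep, 1 h post-dose. Single-conc 25 uM duplicate screen, then concentration-response on actives. Loss of signal vs DMSO baseline.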

For assay [19], the target named is human Thyroid Receptor Alpha (TRa), THRA (gene 7067) (UniProt P10827). Description: NVS_NR_hTRa_Antagonist: NovaScreen (NVS) Nuclear Receptor Binding Assay for human Thyroid Receptor Alpha Antagonism (TRa) (AID 2283362).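 Note: activity is loss of signal relative to DMSO baseline.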 Summed up: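 AlphaLISA chemiluminescent immunoassay readout, taken 1 h post-dosing in a cell-free system with extracted protein. Activity was scored as signal loss against DMSO negative control, from duplicate single-concentration (25 uM) testing followed by concentration-response follow-up.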

The record followed here is PubChem BioAssay (EPA / NIEHS).

Inconclusive results are not listed. Calls of active or inactive are those of the source. Rule for the calls, unless noted: active = hit-call score of the fitted dose curve at least 0.9, where 1 is the maximum; inconclusive = response in the unintended direction; inactive = score below 0.9.

Sequence of Glucocorticoid receptor (Homo sapiens) (P04150 whole entry, looked up): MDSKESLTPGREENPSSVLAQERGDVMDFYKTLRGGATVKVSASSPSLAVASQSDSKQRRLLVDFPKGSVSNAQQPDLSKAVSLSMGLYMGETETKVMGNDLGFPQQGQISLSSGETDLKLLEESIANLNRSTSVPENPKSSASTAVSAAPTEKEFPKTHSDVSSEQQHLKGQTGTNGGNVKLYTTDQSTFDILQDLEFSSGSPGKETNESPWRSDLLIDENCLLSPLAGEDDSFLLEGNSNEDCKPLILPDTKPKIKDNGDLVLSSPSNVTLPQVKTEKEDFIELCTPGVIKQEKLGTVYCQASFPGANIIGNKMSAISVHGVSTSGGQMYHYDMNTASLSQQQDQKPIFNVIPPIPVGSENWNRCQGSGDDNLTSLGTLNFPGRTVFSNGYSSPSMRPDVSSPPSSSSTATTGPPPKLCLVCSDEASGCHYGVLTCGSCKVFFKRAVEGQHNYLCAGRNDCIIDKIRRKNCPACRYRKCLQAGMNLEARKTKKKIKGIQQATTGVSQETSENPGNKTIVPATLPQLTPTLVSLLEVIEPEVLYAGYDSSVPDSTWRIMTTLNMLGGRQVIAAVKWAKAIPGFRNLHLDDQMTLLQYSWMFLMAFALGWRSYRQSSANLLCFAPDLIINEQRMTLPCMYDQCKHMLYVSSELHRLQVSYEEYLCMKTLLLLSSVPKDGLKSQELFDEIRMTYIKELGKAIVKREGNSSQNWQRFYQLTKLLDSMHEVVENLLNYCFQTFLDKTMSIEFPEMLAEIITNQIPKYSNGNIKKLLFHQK
Sequence of Estrogen receptor beta (Homo sapiens) (Q92731 whole entry, looked up, the tested form may be a part): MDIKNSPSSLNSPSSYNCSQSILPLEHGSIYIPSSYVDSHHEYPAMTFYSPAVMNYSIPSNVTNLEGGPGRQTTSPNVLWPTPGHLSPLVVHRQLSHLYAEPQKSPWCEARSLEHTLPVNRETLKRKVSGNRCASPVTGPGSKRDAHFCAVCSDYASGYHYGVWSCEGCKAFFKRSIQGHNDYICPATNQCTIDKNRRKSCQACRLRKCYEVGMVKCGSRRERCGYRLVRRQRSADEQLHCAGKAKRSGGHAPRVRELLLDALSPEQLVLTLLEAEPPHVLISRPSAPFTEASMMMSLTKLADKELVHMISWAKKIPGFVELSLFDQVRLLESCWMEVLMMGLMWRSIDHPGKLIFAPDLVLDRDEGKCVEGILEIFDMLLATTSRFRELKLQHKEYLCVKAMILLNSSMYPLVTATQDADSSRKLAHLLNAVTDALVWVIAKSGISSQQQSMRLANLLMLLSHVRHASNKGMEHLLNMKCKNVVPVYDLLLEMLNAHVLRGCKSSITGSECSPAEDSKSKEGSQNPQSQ
Sequence of human Peroxisome Proliferator-activated Receptor alpha (PPARa), PPARA (gene 5465) (Q07869 whole entry, looked up): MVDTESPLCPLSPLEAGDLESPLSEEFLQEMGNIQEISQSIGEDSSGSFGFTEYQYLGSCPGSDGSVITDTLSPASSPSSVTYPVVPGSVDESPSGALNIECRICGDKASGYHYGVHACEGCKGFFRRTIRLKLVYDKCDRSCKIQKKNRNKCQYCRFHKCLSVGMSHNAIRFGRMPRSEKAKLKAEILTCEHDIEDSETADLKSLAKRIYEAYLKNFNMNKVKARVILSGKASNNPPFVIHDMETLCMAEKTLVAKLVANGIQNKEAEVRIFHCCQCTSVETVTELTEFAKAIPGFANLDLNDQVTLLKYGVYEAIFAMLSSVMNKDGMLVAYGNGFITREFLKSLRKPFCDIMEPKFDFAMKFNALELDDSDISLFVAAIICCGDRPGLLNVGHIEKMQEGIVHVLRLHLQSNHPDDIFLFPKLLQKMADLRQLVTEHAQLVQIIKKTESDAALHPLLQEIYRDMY
Sequence of PGR (gene 5241) (P06401 whole entry, looked up): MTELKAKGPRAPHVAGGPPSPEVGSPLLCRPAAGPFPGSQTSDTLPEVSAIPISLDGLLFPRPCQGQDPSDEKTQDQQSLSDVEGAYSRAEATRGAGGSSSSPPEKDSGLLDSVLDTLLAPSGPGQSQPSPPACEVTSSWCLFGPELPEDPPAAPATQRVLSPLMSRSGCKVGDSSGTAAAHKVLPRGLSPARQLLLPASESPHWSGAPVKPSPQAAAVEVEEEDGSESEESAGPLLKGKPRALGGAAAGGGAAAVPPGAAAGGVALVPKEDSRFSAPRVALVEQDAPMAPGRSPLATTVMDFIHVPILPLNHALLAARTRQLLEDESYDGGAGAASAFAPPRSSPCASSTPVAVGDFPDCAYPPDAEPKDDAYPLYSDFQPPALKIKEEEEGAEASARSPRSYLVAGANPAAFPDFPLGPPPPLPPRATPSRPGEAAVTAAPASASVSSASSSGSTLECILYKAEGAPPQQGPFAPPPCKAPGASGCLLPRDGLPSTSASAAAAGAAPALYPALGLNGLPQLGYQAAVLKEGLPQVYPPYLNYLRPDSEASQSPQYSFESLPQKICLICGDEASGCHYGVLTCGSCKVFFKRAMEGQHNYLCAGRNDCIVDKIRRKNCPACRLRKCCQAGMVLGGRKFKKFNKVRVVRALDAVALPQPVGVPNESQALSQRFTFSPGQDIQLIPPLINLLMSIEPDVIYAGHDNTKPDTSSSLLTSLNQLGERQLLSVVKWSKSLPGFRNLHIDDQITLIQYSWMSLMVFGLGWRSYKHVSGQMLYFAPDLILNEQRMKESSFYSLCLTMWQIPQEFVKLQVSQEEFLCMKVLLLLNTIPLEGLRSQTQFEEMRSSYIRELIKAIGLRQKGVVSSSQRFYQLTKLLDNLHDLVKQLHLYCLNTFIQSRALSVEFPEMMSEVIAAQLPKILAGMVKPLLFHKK
Sequence of Nuclear receptor subfamily 1 group I member 2 (Homo sapiens) (O75469 whole entry, looked up): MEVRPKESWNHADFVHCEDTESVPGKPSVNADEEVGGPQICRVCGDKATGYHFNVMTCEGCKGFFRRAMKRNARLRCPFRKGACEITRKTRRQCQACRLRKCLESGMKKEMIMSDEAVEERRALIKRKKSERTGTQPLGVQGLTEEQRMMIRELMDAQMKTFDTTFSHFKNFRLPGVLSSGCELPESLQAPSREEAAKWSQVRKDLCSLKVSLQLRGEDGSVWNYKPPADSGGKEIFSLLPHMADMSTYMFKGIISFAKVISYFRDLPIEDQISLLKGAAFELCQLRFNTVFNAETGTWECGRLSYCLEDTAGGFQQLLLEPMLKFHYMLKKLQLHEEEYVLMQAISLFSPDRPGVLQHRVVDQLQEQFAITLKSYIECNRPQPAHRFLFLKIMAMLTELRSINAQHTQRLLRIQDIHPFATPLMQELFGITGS

Turning to `CC(C)(O)c1ccc(CNC(=O)c2cccnc2Oc2ccc3nonc3c2)cc1`, the call (with PGR (gene 5241); in assay [1]; in [2]; in assay [3]; in [4]; in [5]) was inactive.
For `CC1=CC(=O)/C(=C(/C)O)C(=O)O1`, the molecule was classed as inactive (with PGR (gene 5241); in assay [2]; in assay [3]; in [4]; in [5]; in assay [6]).
Consider `Cc1cc(F)ccc1-c1cc(N2CC[C@@H](O)[C@H]2CO)ncc1N(C)C(=O)C(C)(C)c1cc(C(F)(F)F)cc(C(F)(F)F)c1`, for which the AC50 is 0.401 µM (active) in the assay with PGR (gene 5241), 4.3 µM (active) in assay [1], 8.3 µM (active) in assay [8] and 5.97 µM (active) in [9]. Also, the outcome in assay [7], in assay [2], in assay [3], in [4] and in [5] was inactive.
Take `CCCCCCCCOC(=O)c1cc(O)c(O)c(O)c1`: the AC50 in assay [10] was 19 µM (active); in assay [1], 1.14 µM (active); in assay [11], 22.2 µM (active); in assay [2] it was 25 µM (active); in assay [12], 19.9 µM (active); in assay [9], 5.24 µM (active). Besides, the AC50 in assay [13] was 11.3 µM (active); in assay [3], 11.6 µM (active); in assay [4], 50 µM (active); in assay [5], 3.33 µM (active); in assay [6] it was 63.6 µM (active).
As for `c1ccc2ccccc2c1`, the molecule was called inactive in [14], in [2], in assay [4] and in assay [5].
As for `CCCCCCCCN(C)CCCCCCCC`, the call (with PGR (gene 5241); in assay [13]; in assay [4]; in [5]) was inactive.
Turning to `NCc1cccc(C2CCN(C(=O)c3ccc(C#Cc4ccccc4F)o3)CC2)c1`, the AC50 in assay [10] was 40.8 µM (active); in assay [1], 7.56 µM (active); in assay [15], 7.85 µM (active); in assay [7], 15.4 µM (active); in assay [11] it was 25 µM (active); in assay [8], 10 µM (active). Also, the AC50 in assay [2] was 5.98 µM (active); in [17] it was 18.9 µM (active); in assay [12], 1.79 µM (active); in [18] it was 16.7 µM (active); in assay [9], 4.42 µM (active); in assay [5], 12 µM (active). Moreover, the outcome (with PGR (gene 5241); in [16]; in assay [4]) was inactive.
Regarding `CN(C[C@@H](CC[N+]12CCC(C3CCCCC3)(CC1)CC2)c1ccc(Cl)c(Cl)c1)C(=O)c1cc(C(F)(F)F)cc(C(F)(F)F)c1`, the molecule was called inactive (with PGR (gene 5241); in assay [13]; in assay [3]; in assay [5]). Moreover, the AC50 in assay [1] is 6.49 µM (active); in assay [15] it was 25 µM (active); in [16] it was 17.5 µM (active); in assay [12], 1.95 µM (active); in assay [18], 16.7 µM (active); in [9], 1.38 µM (active). Moreover, the AC50 in assay [4] was 12.4 µM (active); in assay [6], 85.4 µM (active).
Turning to `O=C(O)c1ccccc1C(=O)OCc1ccccc1`, the molecule was called inactive in [10], in [4] and in [5].
Regarding `Clc1cc(Cl)c2c(c1)N=C1CCCCCN1C2`, the call (in [10]; with PGR (gene 5241); in [4]; in [5]) was inactive. Further, the concentration at half-maximal activity (AC50) in assay [17] is 4.16 µM (active); in assay [12], 4.92 µM (active); in [9] it was 3.55 µM (active).
On to `CC(C)(c1cc(Br)c(O)c(Br)c1)c1cc(Br)c(O)c(Br)c1`, for which the AC50 in assay [10] was 8.19 µM (active); with PGR (gene 5241) it was 23.9 µM (active); in [1], 4.97 µM (active); in assay [6], 70 µM (active). For the same molecule, the result in assay [13] and in [3] was inactive.
Turning to `CC1(C)NC(=O)N(c2ccc([N+](=O)[O-])c(C(F)(F)F)c2)C1=O`, the AC50 with PGR (gene 5241) was 15.7 µM (active). For the same molecule, the outcome in [15], in assay [2], in assay [3] and in [6] was inactive.
Turning to `CCCCCCCCOc1ccc(C(=O)c2ccccc2)c(O)c1`, the call in assay [10], in [4], in [5] and in assay [6] was inactive.
For the molecule `O=C(O)Cc1cc(I)c(Oc2ccc(O)c(I)c2)c(I)c1`, the AC50 in assay [10] is 46.3 µM (active); with PGR (gene 5241), 6.44 µM (active); in assay [1] it was 561 nM (active) [middle of 4 runs]. In addition, the outcome in assay [15], in [2], in assay [3] and in assay [6] was inactive.
In the case of `CCCCCCCCCCCO`, the result in assay [10], in [13], in assay [3], in [4], in assay [5] and in assay [6] was inactive. For the same molecule, the AC50 in assay [19] was 28.4 µM (active).

Usually AC50 stands for the midpoint of the concentration-response curve, whichever way the signal moves.
